Hits are enriched below; roughly 9.2% of the tested compounds scored in any of these assays.
SMN2 splice up: SMN2 splice variant enhancement | HEK293 SMN2-luciferase splicing reporter, luminescence, 30-36 h | Potency, µM (top dose mostly 46.1 µM), for inactives: at the top dose activity change, positive = activation, usual class: activators | 210,000 compounds, 2.8% hits | AID 1458; further: % of control where 0% means no effect; nearly all actives have a fitted effect of over 55% in size
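HEK293 cells carry an SMN2 minigene-luciferase reporter in which exon 7 inclusion puts luciferase in frame. Cells were seeded at 2000 cells/well, attached for 10-12 hours, then exposed to compounds for 30-36 hours at 37C before ONE-Glo luminescence.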
ELG1 repair inh: blocks ELG1-dependent DNA repair in HEK293T cells; 330,000 compounds, 2.3% hits; HEK293T ELG1-luciferase reporter, luminescence, 16 h; DNA damage induced by 5-fluorouridine; Potency, µM (top dose mostly 46.1 µM), for inactives: top-dose activity change, negative = inhibition, hits mostly inhibitors; further: on the % scale 0 is the no-effect control and ±100 the full control effect; nearly all actives have a fitted effect of over 55% in size
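Overnight (16 hr) co-exposure of 2,000 cells/well to 5-fluorouridine and compound at 37 °C preceded detection. Luciferase was quantified via ONE-Glo luminescence; loss of signal denotes inhibition.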
Rab9 promoter act: Rab9 promoter activation; AID 485297; 320,000 compounds, 2.8% hits; Potency, µM (series often up to 9.22 µM), for the others: at the highest dose activation, negative = inhibition, actives largely listed as activators; Huh7 Rab9 promoter-luciferase reporter, luminescence, 24 h; further: % of control where 0% means no effect; nearly all actives have a fitted effect of over 60% in size
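Promoter activation is measured as luciferase luminescence in Huh7 cells stably transfected with a Rab9 promoter–luciferase construct, following 24 h compound exposure at 37 °C and 10 min reagent incubation at ambient temperature.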
FLuc counter: firefly luciferase modulation, counter-screen for miR-21 project | P08659 | purified FLuc, Km substrates, luminescence inhibition | Potency, µM (doses to about 57.5 µM), without a hit: top-dose activity change, negative = inhibition, actives largely listed as inhibitors | 360,000 compounds, 6.9% hits;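 further: plate controls were vehicle for no effect and reference inhibitor for full effect; nearly all actives have a fitted effect of over 55% in size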
Target sequence (P08659 whole entry, looked up): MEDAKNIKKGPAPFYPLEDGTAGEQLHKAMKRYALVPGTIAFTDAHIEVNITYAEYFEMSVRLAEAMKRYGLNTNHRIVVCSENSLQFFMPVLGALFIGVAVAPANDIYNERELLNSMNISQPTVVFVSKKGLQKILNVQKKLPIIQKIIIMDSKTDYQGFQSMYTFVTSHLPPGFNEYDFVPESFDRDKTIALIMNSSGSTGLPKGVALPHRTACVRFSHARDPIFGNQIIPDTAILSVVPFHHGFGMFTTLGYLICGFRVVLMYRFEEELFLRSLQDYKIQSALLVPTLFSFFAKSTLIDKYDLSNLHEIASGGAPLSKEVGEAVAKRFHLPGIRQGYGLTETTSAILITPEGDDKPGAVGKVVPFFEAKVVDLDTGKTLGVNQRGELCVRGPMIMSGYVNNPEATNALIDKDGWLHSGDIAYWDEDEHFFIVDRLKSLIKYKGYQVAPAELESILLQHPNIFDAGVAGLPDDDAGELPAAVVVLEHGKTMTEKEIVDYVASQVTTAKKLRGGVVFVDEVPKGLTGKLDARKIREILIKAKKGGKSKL
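Purified P. pyralis luciferase (10nM final) with 10uM D-luciferin and 10uM ATP (Km levels) in 50mM Tris acetate pH 7.5, 10mM Mg acetate, 0.01% Tween-20, 0.05% BSA; qHTS 6-point titration, ~60 µM downward; luminescence read.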
NPC1 promoter act: NPC1 promoter activation; Potency, µM (top dose mostly 9.22 µM), for inactives: top-dose activation, hits mostly activators; Huh7 NPC1 promoter luciferase reporter, 24 h; 320,000 compounds, 2.4% hits; further: % of control where 0% means no effect; nearly all actives have a fitted effect of over 60% in size
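Quantitative HTS used a cell-based reporter: Huh7 cells stably bearing the NPC1 promoter upstream of luciferase were treated with compounds for 24 h, and promoter activation was read as luminescence.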
ELG1 genotox: induces genotoxicity in HEK293T cells with luciferase-tagged ELG1; HEK293T ELG1-luciferase reporter, luminescence, 16 h; Potency, µM (titrated, usually from 46 µM), without a hit: at the highest dose activity change, positive = activation, usual class: activators; 330,000 compounds, 1.3% hits; AID 504466; further: % of control where 0% means no effect; nearly all actives have a fitted effect of over 60% in size
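16 hr compound incubation (37 °C, 5% CO2) of HEK293T cells carrying luciferase-tagged ELG1; luciferase then measured by ONE-Glo luminescence after 30 min at RT.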
An asterisk follows results filed as active; ? = inconclusive; nt = not tested or not shown; [ ] = dose if it differs, or a comment. The call rests on the fitted dose curve; in most records, active means well fitted curve in the direction sought with a large enough effect; inconclusive means small, poorly fitted or top-dose-only effect, or another doubt; inactive means no such curve, though single readings can be large; an effect the other way counts as inactive or inconclusive. Potency means the concentration at half of the fitted maximal effect.

SMILES | SMN2 splice up | ELG1 repair inh | Rab9 promoter act | FLuc counter | NPC1 promoter act | ELG1 genotox
COc1ccc2[nH]c(C(=O)N/N=C/c3ccc(O)cc3O)cc2c1 | nt | ? | -2%[1.84 µM] | 11µM* | -36% | 15%
CN(C)c1ccc(C(=O)OCC(=O)NCCC2=CCCCC2)cc1 | -2% | 8% | 12% | -9% | -2% | -4%
N#Cc1ccccc1NC(=S)NC(=O)c1cccs1 | nt | ? | 8% | 8.5µM* | -1% | 16%
COc1cc(/C=N/NC(=O)c2cc(C34CC5CC(CC(C5)C3)C4)[nH]n2)ccc1O | 20% | 0% | 1% | 13µM* | 2% | ?
Cc1ccc(-c2[nH]n3c(=O)c4c(nc3c2C)CCCC4)cc1 | 21% | 23% | ? | ? | ? | ?
Cc1ccc(NC(=O)CCNC(=O)c2ccc([N+](=O)[O-])cc2)cc1S(=O)(=O)N(C)C | -28% | 13µM* | -3% | -3% | -9% | -16%
O=C(Nc1cccnc1Cl)c1cc(-c2ccc(O)cc2)on1 | nt | -4% | 25% | ? | -3% | ?
COC(=O)c1cc(NC(=O)c2ccc(-c3ccc(Cl)cc3Cl)o2)cc(C(=O)OC)c1 | 2% | nt | nt | 3% | nt | nt
C=C1C(=O)C=C2CN(C(=O)c3ccccc3)[C@@](Cc3ccc(F)cc3)(C(=O)OC)[C@@H]12 | -84% | 2.9µM* | -49% | -12% | -39% | -8%
CCNC(=S)N(CCc1cccc(C)c1)Cc1cc2cc(OC)c(OC)cc2[nH]c1=O | -12% | 8.2µM* | 2% | -13% | -5% | -2%
O=C(Nc1cccc(-c2cn3ccccc3n2)c1)c1cc2ccccc2oc1=O | ? | ? | ? | 1.5µM* | ? | 17%
CCOC(=O)NC(=S)Nc1ccc(OC)cc1 | 14% | ? | 20% | -15% | 12% | 15%
O=C(c1c(F)cccc1F)N1CCN(CCOc2ccccc2)CC1 | nt | 21µM* | -1% | 3% | -4% | -15%
O=C(Nc1cccnc1)c1coc(=O)c2ccccc12 | -4% | 15% | -1% | 1% | -10% | 1%
COc1ccc(Nc2nc(-c3sc(NC(C)=O)nc3C)cs2)cc1 | -8% | ? | 0% | ? | -6% | -6%
NS(=O)(=O)c1ccc(NC(=O)COC(=O)c2ccc(S(=O)(=O)N3CCOCC3)cc2)cc1 | nt | ? | nt | nt | nt | 0%
Cc1ccc(NC(=O)Nc2cn(C)c(=O)c3ccccc23)c(Cl)c1 | nt | nt | nt | 1% | nt | nt
CN(C)c1ccc(/C=N/Nc2nc3ccccc3o2)cc1 | nt | ? | 0.1µM* | 0.54µM* | ? | ?
Cc1cccc(C)c1NC(=O)c1cccc(COc2cc(Cl)ccc2Cl)c1 | 13µM* | ? | 16% | -6% | 15% | 16%
COc1ccc(CCNC(=O)CS(=O)(=O)Cc2nc(-c3cccc(Cl)c3)oc2C)cc1OC | 10% | nt | nt | -12% | nt | nt
CCN(CC)CCNC(=S)Nc1ccc(Cl)cc1 | 24% | 11% | -15% | 1% | -3% | 0%
CCOC(=O)CC1=NN(c2ccccc2)C(=O)/C1=C\c1ccc(N(C)C)cc1 | 16%[1.84 µM] | ? | -3% | 11µM* | -11% | 3%
COc1c(OC(C)=O)ccc(/C=C/c2ccc3ccccc3n2)c1[N+](=O)[O-] | 22µM* | ? | ? | 1.5µM* | ? | ?
COc1cc(OC)cc(C(=O)NCC(=O)NC(C)c2ccccc2)c1 (configuration not stated) | nt | ? | 1% | -1% | 1% | 1%
COc1ccc(NC(=O)CN(C)C(=O)CNC(=O)c2cccs2)cc1 | nt | -6% | -2% | 4% | 0% | 3%
SMILES | SMN2 splice up | ELG1 repair inh | Rab9 promoter act | FLuc counter | NPC1 promoter act | ELG1 genotox
Cc1ccc(CNC(=O)C2CCCN(S(=O)(=O)c3cccc4nonc34)C2)cc1 (configuration not stated) | nt | 0% | 0% | -4% | 2% | 9%
O=[N+]([O-])c1cccc(-c2nc(-c3ccncc3)no2)c1 | 17% | ? | ? | ? | ? | ?
NC1=NC(=O)/C(=C\c2cccs2)S1 | 3% | 26% | -6% | ? | 0% | 8%
COC(=O)CSC(C(=O)Nc1ccc(C)c(C)c1)c1ccccc1 (configuration not stated) | 9% | ? | 10% | 17µM* | -5% | 6%
Cc1cc(S(=O)(=O)n2ccnc2C(C)C)cc([N+](=O)[O-])c1C | 28% | nt | nt | ? | nt | nt
CC(=O)Nc1ccc(/C=N/NC(=O)c2cc(-c3ccco3)nc3ccccc23)cc1 | nt | -14% | 3% | 2.1µM* | 3% | 3%
COc1ccc2nc3cc(Cl)ccc3c(Nc3ccc(O)c(CN4CCN(C)CC4)c3)c2c1 | 5%[9.22 µM] | nt | nt | nt | nt | nt
CC1CC2OC(=O)C3(C)CCCC(C)(C23)C1(O)CCc1ccoc1 (configuration not stated) | nt | 15µM* | -9% | 1% | 0% | -4%
Cc1ccnc(NS(=O)(=O)c2ccc(NC(=O)/C=C/c3ccccc3)cc2)n1 | nt | -2% | -4% | ? | 0% | 0%
CCOc1ccc(S(=O)(=O)N(C)c2ccc(OCC(=O)N3CCOCC3)cc2)cc1 | 0% | -17% | 1% | -4% | 1% | -3%
N#CCC(=O)Nc1nc(-c2ccc3c(c2)OCCO3)cs1 | 13µM* | ? | 3.5µM* | 7.6µM* | ? | ?
COC(=O)[C@H](Cc1ccccc1)N1C/C=C\COc2c(Cl)cc(Cl)cc2S1(=O)=O | nt | -10% | nt | nt | nt | -2%
CC(C)(C)NC(=O)Cn1nnc(-c2ccc(OCc3c(F)cccc3Cl)cc2)n1 | nt | ? | 0% | ? | 0% | 12%
N#Cc1ccccc1NC(=O)CSc1nccn1CCc1ccccc1 | ? | ? | ? | 21µM* | ? | 21µM*
O=C(NCCCN1CCCC1=O)c1cc(-c2ccc3c(c2)OCO3)nc2ccccc12 | -5% | -28% | -4% | 24µM* | 0% | -14%
CCc1sc(C(=O)N2CCN(C(=O)c3ccccc3)CC2)cc1C | nt | -1% | nt | nt | nt | 0%
COC(=O)c1sccc1NC(=O)Nc1cccc(C)c1 | nt | 12% | 2% | 4.8µM* | 2% | ?
Cc1ccc(Cn2cc(C(=O)c3ccc4c(c3)OCO4)c(=O)c3cc(C)ccc32)cc1 | -5% | nt | nt | -1% | nt | nt

Source: PubChem
